From PubChem
CHX counter: Cycloheximide Counterscreen for Small Molecule Inhibitors of Shiga Toxin; cell reporter, cycloheximide protein synthesis inhibition counterscreen; max response, %; 300,000 tested, 12% active; in the data active means max response mostly above about 13%, no sharp cut-off; inactive means mostly below about 14%; further: read at 38.3 µM for the half of the compounds with a filed dose; 0% is about no effect
AmpC inh detg: qHTS Inhibitors of AmpC Beta-Lactamase (assay with detergent) | P00811 | AmpC hydrolysis of nitrocefin, absorbance 480 nm, 0.01% Triton | Potency, µM (series often up to 114 µM), for the others: at the highest dose activity change, negative = inhibition, most hits filed as inhibitors | 370,000 tested, 0.041% active | AID 485294, 2010;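 further: potency means the concentration at half of the fitted maximal effect; 0% = no-compound wells and -100% = no-enzyme wells; nearly all actives have a fitted effect of over 25% in size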
Target sequence (P00811 whole entry, looked up): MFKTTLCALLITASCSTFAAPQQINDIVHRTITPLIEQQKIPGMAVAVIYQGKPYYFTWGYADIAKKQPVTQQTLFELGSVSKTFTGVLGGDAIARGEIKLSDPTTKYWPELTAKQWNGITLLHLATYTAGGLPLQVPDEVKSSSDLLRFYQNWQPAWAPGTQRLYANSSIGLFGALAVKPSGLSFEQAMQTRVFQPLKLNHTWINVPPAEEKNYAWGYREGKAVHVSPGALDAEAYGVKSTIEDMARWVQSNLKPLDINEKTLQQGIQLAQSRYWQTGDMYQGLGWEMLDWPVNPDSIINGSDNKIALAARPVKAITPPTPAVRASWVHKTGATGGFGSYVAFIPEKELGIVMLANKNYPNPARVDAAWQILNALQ
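AmpC (5.3 nM in the dispensed reagent) in 20 mM phosphate pH 7.0 with 0.01% (detergent screen) or 0.0001% Triton X-100 was preincubated with compounds for 15 min at room temperature. Nitrocefin was then added from an 800 uM solution, and hydrolysis was followed at 480 nm.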
AMA1-RON2 inh: qHTS for Inhibitors of AMA1-RON; Towards Development of Antimalarial Drug Lead: Primary Screen; Plasmodium falciparum AMA1 (3D7) - RON2 peptide interaction; AlphaScreen AMA1-biotinylated RON2 peptide binding; Potency, µM (titrated, usually from 58.2 µM), for inactives: top-dose activity change, negative = inhibition, most hits filed as inhibitors; 360,000 tested, 0.2% active;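 further: potency means the concentration at half of the fitted maximal effect; 0% = vehicle wells and -100% = peptide control; nearly all actives have a fitted effect of over 45% in size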
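AMA1 (3D7) with his tag at 25 nM final met compounds first, then biotinylated RON2 peptide at 25 nM; detection used donor plus acceptor beads, 10 µg/mL apiece, read by AlphaScreen after 30 min at room temperature.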
SARS PLpro yeast: qHTS of Yeast-based Assay for SARS-CoV PLP; 330,000 tested, 0.19% active; Potency, µM (top dose mostly 32.9 µM), for inactives: at the top dose activity, positive = growth rescue, actives largely listed as activators; S. cerevisiae expressing SARS-CoV PLpro, growth rescue; calls by dose curve; further: potency means the concentration at half of the fitted maximal effect; 0% is about no effect; nearly all actives have a fitted effect of over 55% in size
Shiga inhibitor: A qHTS for Small Molecule Inhibitors of Shiga Toxin | Vero cells, Shiga toxin protein synthesis inhibition reporter | inhibition, % at 38.7 µM | 290,000 tested, 9.2% active; in the data active means inhibition mostly above about 28%, no sharp cut-off; inactive means mostly below about 43%; further: 0% is about no effect
AmpC no deterg: qHTS Inhibitors of AmpC Beta-Lactamase (assay without detergent). P00811. AmpC nitrocefin hydrolysis, absorbance 480 nm, 0.0001% Triton. 330,000 tested, 0.52% active. Potency, µM (highest dose often 57.1 µM), without a hit: top-dose activity change, negative = inhibition, hits mostly inhibitors;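 further: potency means the concentration at half of the fitted maximal effect; plate controls were no compound for no effect and no enzyme for full effect; nearly all actives have a fitted effect of over 20% in size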
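20 mM phosphate pH 7.0 + 0.01% (detergent screen) or 0.0001% Triton X-100; 5.3 nM AmpC reagent; cpd preinc 15 min RT; nitrocefin (800 uM stock) to start; A480 q20 s × 4 min; Activity was normalised to no-enzyme and no-compound control wells.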
An asterisk follows results filed as active; u = inconclusive; x = not tested or not shown; [ ] = another dose, or the depositor's remark. Only a selection was taken, and hits are over-represented in it overall. Unless noted, the call rests on the fitted dose curve; in most records, active means well fitted curve in the direction sought with a large enough effect; inconclusive means small, poorly fitted or top-dose-only effect, or another doubt; inactive means no such curve, though single readings can be large; an effect the other way counts as inactive or inconclusive.

SMILES	CHX counter	AmpC inh detg	AMA1-RON2 inh	SARS PLpro yeast	Shiga inhibitor	AmpC no deterg
Cc1csc(NC(=O)c2cc3c(s2)CCCC3)n1	62*	2%	-8%	-30%	81*	-46%
O=C(N/N=C/c1cccc2ccccc12)c1ccccc1Cl	13*	-2%	-4%	-4%	49	-52%
Cc1cc(NC(=O)c2cnn3c(C(F)F)cc(C4CC4)nc23)no1	-1	-9%	3%	4%	-8	-16%
CCc1ccc(-n2c(CCC(=O)O)ccc2-c2cccs2)cc1	x	6%	x	x	x	x
CCOC(=O)NC(=O)CSc1nc(C)cc(C)c1C#N	22	-13%	16%	-3%	17	-14%
Cc1cc(C(=O)Nc2sc3c(c2C#N)CCC(C)C3)no1 (centres undefined)	36*	-7%	4%	-1%	76*	-15%
Cc1cccc(C)c1OCc1cc(C(=O)N2CCN(c3ccc(F)cc3)CC2)no1	52*	-5%	-10%	-3%	109*	5%
C[C@@H](C(=O)Nc1nc2ccc(F)cc2s1)N1C(=O)C2CC=CCC2C1=O (some centres undefined)	23*	5%	8%	-2%	57	-19%
O=C(NCCSc1ccccc1)c1cccnc1	49*	2%	1%	11%	83*	214%
COc1ccccc1NC(=O)/C=C/c1ccc2c(c1)OCO2	31*	-8%	-4%	-3%	85*	-42%
Cc1ccc2[nH]c3c(c2c1)CCNC3=O	16	-5%	4%	1%	21	-23%
Nc1nc2ccc([N+](=O)[O-])cc2[nH]1	-3	-5%	-10%	0%	15	-21%
Cn1cc(Cl)c(/C=C(\C#N)S(=O)(=O)c2ccccc2)n1	-1	-3%	-2%	1%	-9	-14%
COC(=O)c1ccc(NC(=O)C(=O)NCCc2csc3nc(-c4ccccc4F)nn23)cc1	x	3%	x	x	x	x
O=C(Cn1ncc2c3ccccc3n(Cc3ccc(F)cc3)c2c1=O)NC1CCCCCC1	x	4%	x	x	x	x
CC(=O)c1sc(NC(=O)c2ccccc2F)nc1-c1ccccc1	43*	2%	-1%	-4%	134*	-6%
COC(=O)c1sc(NC(=O)COc2ccc(C)cc2)nc1C	-1	u	-9%	-12%	-5	-30%
COc1cc(C(=O)N2CCN(c3ccc(C)cc3C)CC2)cc(OC)c1OC	-6	u	0%	18%	-12	147%
NC(=O)c1ccsc1NC(=O)C1CCCN1S(=O)(=O)c1ccc(Cl)cc1 (centres undefined)	-5	0%	8%	0%	-5	0%
CCC(C)Sc1nnc(NS(=O)(=O)Cc2ccccc2)s1 (centres undefined)	15*	-3%	7%	3%	22	-3%
CC(=O)Nc1ccc(S(=O)(=O)NNC(=O)C2CCCCC2)cc1	-2	-10%	10%	1%	-8	-15%
COC(=O)c1sc(NC(=O)c2ccoc2C)nc1C	26*	-7%	-9%	-27%	16*	-34%
COc1ccc(/C=N/Nc2nc(-c3cccnc3)nc3ccccc23)cc1OC	31*	-6%	97%	-2%	62*	137%
C(=C\c1nc(-c2ccccc2)no1)/c1ccccc1	30*	-14%	94%	7%	48*	-21%
COc1cc(-c2nc3ccccn3c2/N=C/c2cc(OC)c(O)cc2Cl)ccc1O	30*	-2%	-4%	-9%	22*	-25%
